In article PMC7862700, “An all-to-all approach to the identification of sequence-specific readers for epigenetic DNA modifications on cytosine” one finds binding signal data, which are given here for one sequence.

Assay in all cases: DAPPL (digital affinity profiling via proximity ligation, sequencing); 10 mM Tris-HCl pH 7.5, 50 mM NaCl, 1 mM DTT, 4% glycerol, room temperature, 30 min; GST-TFs on glutathione beads, 16-mer random dsDNA library, 0.1% formaldehyde crosslink after washing; high values mean tight binding
One test concerns the target T1, FLI1 (Homo sapiens, UniProt Q01543 1-452).
T1 sequence: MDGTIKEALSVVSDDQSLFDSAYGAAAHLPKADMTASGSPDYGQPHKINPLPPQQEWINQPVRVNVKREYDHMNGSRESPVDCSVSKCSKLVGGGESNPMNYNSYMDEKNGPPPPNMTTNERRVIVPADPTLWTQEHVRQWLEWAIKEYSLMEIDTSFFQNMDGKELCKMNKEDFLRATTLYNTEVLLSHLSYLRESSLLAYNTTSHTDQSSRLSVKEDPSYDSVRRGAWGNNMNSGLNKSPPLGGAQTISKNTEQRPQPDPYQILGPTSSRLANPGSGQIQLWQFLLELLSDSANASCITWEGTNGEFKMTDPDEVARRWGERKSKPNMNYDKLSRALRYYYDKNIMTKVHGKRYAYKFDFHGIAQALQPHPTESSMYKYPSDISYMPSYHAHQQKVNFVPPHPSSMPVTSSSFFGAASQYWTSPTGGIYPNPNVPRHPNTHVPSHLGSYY
The conditions noted are these: protein: recombinant; tags: N-terminal GST; dsDNA, one strand shown. In short, it runs like this: (§1)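 Pools were built from human transcription factors expressed in yeast as GST fusions, captured on glutathione beads and DNA-barcoded, along with a tag-only sample. Incubation with 200 nmole of a 16-mer random double-stranded DNA library lasted 30 min at room temperature in Tris/NaCl/DTT/glycerol buffer, and was followed by washing, 0.1% formaldehyde crosslinking, proximity ligation, PCR amplification and Illumina NextSeq500 sequencing. Binding signal is the quotient of each hexamer's read frequency for a factor and its frequency for the tag-only sample.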

In another test the target is T2, ELK1 (Homo sapiens, UniProt P19419 1-428).
T2 sequence: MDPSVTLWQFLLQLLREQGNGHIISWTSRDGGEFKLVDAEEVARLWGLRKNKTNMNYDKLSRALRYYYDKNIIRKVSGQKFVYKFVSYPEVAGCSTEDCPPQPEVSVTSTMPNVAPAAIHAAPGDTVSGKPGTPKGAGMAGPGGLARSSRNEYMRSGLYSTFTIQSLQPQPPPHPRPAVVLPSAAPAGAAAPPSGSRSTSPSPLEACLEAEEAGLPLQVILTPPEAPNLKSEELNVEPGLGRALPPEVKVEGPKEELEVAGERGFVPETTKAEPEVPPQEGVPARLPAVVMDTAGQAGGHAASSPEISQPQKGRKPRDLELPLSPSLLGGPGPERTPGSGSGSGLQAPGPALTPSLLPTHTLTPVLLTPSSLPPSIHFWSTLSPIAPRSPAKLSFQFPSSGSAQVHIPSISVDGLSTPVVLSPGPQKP
The conditions noted are these: protein: recombinant; tags: N-terminal GST; dsDNA, one strand shown. In short, it runs like this:
as §1

The target in another test is T3, GABPA (Homo sapiens, UniProt Q06546 1-454).
T3 sequence: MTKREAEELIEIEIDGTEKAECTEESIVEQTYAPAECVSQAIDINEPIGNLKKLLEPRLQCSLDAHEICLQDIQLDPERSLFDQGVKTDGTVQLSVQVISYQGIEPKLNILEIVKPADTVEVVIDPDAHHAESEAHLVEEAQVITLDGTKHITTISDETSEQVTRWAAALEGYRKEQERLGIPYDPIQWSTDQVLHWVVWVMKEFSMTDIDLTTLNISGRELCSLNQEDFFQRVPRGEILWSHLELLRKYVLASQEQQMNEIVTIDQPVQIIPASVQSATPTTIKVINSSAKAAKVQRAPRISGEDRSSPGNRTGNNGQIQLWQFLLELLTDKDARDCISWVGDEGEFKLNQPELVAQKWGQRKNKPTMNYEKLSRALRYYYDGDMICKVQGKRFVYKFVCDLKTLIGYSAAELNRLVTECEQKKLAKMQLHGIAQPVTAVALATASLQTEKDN
The conditions noted are these: protein: recombinant; tags: N-terminal GST; dsDNA, one strand shown. In short, it runs like this:
as §1

Another test has as its target T4, ERG (Homo sapiens, UniProt P11308 1-479).
T4 sequence: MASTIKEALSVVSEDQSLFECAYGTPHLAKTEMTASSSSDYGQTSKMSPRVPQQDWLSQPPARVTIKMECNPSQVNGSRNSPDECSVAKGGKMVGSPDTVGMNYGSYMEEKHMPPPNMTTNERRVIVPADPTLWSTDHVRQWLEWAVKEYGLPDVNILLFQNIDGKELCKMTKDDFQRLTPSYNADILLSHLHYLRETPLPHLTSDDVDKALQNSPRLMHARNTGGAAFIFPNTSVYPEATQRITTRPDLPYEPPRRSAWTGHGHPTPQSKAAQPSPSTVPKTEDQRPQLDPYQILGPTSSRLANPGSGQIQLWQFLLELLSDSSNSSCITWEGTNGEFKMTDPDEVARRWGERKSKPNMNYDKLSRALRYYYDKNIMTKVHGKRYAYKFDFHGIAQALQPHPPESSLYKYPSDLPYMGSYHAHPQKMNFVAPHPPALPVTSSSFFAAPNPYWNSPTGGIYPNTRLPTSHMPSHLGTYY
The conditions noted are these: protein: recombinant; tags: N-terminal GST; dsDNA, one strand shown. In short, it runs like this:
as §1

A further test has as its target ELF1 (Homo sapiens, UniProt P32519 1-619). The conditions noted are these: protein: recombinant; tags: N-terminal GST; dsDNA, one strand shown. In short, it runs like this:
as §1

The target in another test is T5, EHF (Homo sapiens, UniProt Q9NZC4 1-300).
T5 sequence: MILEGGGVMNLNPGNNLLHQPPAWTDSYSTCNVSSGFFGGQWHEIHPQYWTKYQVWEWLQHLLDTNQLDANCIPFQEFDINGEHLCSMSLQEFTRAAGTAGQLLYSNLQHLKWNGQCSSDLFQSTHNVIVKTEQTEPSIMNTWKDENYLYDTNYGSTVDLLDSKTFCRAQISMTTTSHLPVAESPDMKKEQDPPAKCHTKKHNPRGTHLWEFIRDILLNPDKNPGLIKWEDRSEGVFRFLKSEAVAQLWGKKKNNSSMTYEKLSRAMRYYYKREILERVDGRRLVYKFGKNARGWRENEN
The conditions noted are these: protein: recombinant; tags: N-terminal GST; dsDNA, one strand shown. The method in brief: as §1

For another test, the target named is SPI1 (Homo sapiens, UniProt P17947 1-270). Particulars: protein: recombinant; tags: N-terminal GST; dsDNA, one strand shown. The method in brief:
as §1

The target in the next test is SPIB (Homo sapiens, UniProt Q01892 1-262). The conditions noted are these: protein: recombinant; tags: N-terminal GST; dsDNA, one strand shown. The method in brief:
as §1

In a further test the target is T6, ELK3 (Homo sapiens, UniProt P41970 1-407).
T6 sequence: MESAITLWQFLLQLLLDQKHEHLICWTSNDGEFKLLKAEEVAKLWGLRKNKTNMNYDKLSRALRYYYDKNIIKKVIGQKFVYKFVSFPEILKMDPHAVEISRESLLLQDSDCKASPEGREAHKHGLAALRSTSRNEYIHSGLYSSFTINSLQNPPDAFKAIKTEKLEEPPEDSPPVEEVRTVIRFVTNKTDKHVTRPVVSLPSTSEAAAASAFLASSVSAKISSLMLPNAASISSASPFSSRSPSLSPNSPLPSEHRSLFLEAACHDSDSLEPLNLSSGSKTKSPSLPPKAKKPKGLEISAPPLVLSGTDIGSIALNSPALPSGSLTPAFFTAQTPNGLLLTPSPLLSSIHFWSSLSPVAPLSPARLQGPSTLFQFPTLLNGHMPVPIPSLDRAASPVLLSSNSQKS
The conditions noted are these: protein: recombinant; tags: N-terminal GST; dsDNA, one strand shown. In short, it runs like this:
as §1

The next test concerns the target T7, FEV (Homo sapiens, UniProt Q99581 1-238).
T7 sequence: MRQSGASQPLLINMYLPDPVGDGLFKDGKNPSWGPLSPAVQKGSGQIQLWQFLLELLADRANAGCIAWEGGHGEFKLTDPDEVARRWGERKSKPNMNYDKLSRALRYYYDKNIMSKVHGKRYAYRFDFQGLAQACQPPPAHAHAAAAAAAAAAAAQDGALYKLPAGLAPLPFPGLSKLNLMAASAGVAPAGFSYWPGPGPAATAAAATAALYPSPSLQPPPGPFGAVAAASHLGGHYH
The conditions noted are these: protein: recombinant; tags: N-terminal GST; dsDNA, one strand shown. In short, it runs like this:
as §1

A further test addresses ETV5 (Homo sapiens, UniProt P41161 1-510). The conditions noted are these: protein: recombinant; tags: N-terminal GST; dsDNA, one strand shown. The method in brief:
as §1

A further test addresses HSF1 (Homo sapiens, UniProt Q00613 1-529). Particulars: protein: recombinant; tags: N-terminal GST; chain copies: 3; dsDNA, one strand shown. In short, it runs like this: as §1
A further test has as its target T8, SPIC (Homo sapiens, UniProt Q8N5J4 1-248).
T8 sequence: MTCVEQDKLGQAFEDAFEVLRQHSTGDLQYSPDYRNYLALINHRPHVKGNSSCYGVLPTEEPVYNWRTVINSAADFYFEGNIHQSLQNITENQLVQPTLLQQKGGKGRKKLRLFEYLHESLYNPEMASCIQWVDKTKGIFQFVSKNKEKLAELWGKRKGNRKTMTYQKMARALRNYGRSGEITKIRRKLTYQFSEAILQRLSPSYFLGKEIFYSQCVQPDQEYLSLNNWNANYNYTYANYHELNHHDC
Particulars: protein: recombinant; tags: N-terminal GST; dsDNA, one strand shown. The method in brief:
as §1

In the next test the target is ELF4 (Homo sapiens, UniProt Q99607 1-663). Particulars: protein: recombinant; tags: N-terminal GST; dsDNA, one strand shown. The method in brief:
as §1

The next test has as its target T9, ELK4 (Homo sapiens, UniProt P28324-2 1-405).
T9 sequence: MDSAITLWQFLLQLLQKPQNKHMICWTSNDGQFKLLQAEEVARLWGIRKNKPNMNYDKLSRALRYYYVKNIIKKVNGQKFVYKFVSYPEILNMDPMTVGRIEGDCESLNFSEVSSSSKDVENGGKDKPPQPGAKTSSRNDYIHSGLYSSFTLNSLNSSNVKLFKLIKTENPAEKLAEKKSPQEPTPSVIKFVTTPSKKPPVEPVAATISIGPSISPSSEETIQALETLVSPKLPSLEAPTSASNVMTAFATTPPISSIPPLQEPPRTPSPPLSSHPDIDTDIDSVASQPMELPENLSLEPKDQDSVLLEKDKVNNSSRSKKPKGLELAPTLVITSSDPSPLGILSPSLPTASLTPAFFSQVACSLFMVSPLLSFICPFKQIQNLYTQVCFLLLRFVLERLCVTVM
Particulars: protein: recombinant; tags: N-terminal GST; dsDNA, one strand shown. In short, it runs like this:
as §1

For the next test, the target named is T10, ETV2 (Homo sapiens, UniProt O00321 1-342).
T10 sequence: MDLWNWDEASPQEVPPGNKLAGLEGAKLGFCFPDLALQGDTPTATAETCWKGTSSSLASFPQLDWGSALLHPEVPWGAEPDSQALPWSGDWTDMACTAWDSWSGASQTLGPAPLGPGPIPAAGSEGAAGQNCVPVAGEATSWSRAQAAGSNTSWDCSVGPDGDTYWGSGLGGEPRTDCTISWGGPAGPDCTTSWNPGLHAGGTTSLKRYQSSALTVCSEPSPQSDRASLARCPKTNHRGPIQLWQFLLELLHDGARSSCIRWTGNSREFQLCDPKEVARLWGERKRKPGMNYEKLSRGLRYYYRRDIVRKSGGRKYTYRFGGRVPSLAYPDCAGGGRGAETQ
The conditions noted are these: protein: recombinant; tags: N-terminal GST; dsDNA, one strand shown. In short, it runs like this: as §1

A further test addresses T11, ELF3 (Homo sapiens, UniProt P78545 1-371).
T11 sequence: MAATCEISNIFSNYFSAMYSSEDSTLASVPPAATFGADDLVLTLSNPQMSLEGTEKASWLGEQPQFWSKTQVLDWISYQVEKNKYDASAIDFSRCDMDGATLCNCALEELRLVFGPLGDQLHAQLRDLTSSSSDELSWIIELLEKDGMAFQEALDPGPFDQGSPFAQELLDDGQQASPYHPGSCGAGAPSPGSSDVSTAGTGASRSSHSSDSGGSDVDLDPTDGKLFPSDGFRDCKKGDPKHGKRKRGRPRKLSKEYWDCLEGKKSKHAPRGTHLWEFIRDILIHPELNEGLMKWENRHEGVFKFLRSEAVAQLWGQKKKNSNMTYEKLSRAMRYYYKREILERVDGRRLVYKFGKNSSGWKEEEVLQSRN
The conditions noted are these: protein: recombinant; tags: N-terminal GST; dsDNA, one strand shown. In short, it runs like this:
as §1

A further test addresses CRX (Homo sapiens, UniProt O43186 1-299). The conditions noted are these: protein: recombinant; tags: N-terminal GST; dsDNA, one strand shown. In short, it runs like this: as §1
Another test deals with ETV1 (Homo sapiens, UniProt P50549 1-477). Particulars: protein: recombinant; tags: N-terminal GST; dsDNA, one strand shown. In short, it runs like this:
as §1

Sequence of ELF1 (P32519 whole entry): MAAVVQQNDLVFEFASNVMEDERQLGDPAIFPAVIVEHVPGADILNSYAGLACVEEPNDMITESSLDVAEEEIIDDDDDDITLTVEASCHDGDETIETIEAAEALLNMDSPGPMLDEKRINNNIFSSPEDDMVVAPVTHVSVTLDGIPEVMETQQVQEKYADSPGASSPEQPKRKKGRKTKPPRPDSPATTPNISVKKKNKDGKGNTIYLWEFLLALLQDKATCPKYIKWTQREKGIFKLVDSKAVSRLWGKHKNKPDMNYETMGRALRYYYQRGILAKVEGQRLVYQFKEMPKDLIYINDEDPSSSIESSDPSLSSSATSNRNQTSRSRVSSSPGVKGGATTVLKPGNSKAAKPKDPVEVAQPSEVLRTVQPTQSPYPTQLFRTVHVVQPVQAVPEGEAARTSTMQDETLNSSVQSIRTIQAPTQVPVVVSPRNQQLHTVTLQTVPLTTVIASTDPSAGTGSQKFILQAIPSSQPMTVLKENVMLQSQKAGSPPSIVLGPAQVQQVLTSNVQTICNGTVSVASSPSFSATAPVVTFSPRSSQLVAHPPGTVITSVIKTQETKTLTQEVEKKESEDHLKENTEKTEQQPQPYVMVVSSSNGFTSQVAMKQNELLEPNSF
Sequence of ETV1 (P50549 whole entry): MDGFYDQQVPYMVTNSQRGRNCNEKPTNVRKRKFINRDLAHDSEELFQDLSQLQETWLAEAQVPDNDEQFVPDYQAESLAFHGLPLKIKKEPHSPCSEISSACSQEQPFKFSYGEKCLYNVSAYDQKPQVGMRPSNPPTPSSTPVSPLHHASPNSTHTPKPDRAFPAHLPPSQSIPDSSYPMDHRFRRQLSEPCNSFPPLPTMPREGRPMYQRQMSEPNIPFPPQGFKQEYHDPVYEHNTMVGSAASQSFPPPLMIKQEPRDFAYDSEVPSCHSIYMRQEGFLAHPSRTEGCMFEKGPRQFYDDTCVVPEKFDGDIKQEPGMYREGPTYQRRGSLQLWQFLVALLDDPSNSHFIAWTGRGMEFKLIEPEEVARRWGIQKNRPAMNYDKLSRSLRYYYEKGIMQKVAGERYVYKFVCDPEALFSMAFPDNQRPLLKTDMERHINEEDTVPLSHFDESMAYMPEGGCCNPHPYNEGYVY
Sequence of HSF1 (Q00613 whole entry): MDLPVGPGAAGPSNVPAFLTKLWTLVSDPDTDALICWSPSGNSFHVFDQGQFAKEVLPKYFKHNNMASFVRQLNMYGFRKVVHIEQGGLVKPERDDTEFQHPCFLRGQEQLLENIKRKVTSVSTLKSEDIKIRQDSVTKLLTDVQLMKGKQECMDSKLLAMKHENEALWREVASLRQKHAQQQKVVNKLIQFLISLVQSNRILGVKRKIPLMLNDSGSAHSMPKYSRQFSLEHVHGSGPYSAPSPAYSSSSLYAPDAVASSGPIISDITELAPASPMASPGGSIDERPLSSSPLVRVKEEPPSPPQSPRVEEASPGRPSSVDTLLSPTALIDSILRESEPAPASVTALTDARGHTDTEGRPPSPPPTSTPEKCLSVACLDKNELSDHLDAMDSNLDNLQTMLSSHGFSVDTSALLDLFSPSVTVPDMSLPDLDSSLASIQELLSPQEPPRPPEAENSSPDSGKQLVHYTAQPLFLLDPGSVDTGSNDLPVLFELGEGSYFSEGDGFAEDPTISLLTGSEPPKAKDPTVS
Sequence of ELF4 (Q99607 whole entry): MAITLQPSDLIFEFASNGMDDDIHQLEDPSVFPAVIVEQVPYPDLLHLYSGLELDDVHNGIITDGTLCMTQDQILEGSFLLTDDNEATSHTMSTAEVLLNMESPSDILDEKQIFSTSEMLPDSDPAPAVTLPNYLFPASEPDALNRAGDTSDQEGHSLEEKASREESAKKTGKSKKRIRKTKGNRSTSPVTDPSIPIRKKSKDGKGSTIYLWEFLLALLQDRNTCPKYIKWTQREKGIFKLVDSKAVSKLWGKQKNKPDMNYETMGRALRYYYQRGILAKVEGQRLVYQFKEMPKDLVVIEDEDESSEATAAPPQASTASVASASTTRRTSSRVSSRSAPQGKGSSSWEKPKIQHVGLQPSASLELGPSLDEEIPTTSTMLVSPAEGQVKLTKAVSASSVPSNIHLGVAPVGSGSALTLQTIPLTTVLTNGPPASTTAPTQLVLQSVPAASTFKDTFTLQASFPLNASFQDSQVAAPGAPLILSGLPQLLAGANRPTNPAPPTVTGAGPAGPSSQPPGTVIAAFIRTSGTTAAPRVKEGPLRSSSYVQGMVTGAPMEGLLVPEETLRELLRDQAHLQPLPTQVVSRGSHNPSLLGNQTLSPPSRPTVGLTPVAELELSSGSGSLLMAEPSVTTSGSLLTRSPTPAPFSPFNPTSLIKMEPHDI
Sequence of ETV5 (P41161 whole entry): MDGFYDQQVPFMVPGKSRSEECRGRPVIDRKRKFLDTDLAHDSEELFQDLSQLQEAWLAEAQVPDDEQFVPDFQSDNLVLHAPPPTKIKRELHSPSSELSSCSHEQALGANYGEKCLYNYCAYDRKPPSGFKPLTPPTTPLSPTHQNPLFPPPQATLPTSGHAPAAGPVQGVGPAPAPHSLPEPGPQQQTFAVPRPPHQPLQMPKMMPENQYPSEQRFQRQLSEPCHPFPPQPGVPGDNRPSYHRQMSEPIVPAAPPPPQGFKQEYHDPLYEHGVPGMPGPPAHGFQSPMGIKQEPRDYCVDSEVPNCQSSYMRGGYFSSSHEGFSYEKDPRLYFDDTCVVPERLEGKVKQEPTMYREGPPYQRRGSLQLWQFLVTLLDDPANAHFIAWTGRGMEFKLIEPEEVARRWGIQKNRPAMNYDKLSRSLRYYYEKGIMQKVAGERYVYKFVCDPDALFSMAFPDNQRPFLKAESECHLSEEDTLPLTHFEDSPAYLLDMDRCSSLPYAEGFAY
Sequence of CRX (O43186 whole entry): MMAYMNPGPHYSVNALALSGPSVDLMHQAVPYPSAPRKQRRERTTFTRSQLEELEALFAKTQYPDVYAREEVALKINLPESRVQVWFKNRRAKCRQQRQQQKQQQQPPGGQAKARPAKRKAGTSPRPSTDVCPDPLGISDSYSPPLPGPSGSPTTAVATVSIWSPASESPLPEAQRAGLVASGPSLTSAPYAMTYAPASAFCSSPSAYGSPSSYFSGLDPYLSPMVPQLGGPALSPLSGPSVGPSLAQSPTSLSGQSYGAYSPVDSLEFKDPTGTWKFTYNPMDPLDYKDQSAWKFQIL
Sequence of SPIB (Q01892 whole entry): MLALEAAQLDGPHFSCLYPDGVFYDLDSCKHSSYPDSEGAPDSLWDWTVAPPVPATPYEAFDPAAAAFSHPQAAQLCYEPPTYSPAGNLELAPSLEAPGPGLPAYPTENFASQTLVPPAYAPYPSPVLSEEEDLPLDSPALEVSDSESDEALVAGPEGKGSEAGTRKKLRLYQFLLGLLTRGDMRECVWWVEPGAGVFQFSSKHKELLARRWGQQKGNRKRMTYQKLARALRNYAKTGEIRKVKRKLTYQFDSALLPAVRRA

As to ATGATC, the binding signal in the test with FLI1 was 1.2 fold enrichment (6-mer frequency, TF over GST control); with ELK1 it was 1.17 fold enrichment (6-mer frequency, TF over GST control); in the test with GABPA it was 1.3 fold enrichment (6-mer frequency, TF over GST control); with ERG it was 1.1 fold enrichment (6-mer frequency, TF over GST control); in the test with ELF1, 1.22 fold enrichment (6-mer frequency, TF over GST control); with EHF, 1.28 fold enrichment (6-mer frequency, TF over GST control). Further, the binding signal is 1.15 fold enrichment (6-mer frequency, TF over GST control) with SPI1; 1.18 fold enrichment (6-mer frequency, TF over GST control) with SPIB; 1.31 fold enrichment (6-mer frequency, TF over GST control) in the test with ELK3; 1.14 fold enrichment (6-mer frequency, TF over GST control) with FEV; 1.24 fold enrichment (6-mer frequency, TF over GST control) with ETV5; 1.59 fold enrichment (6-mer frequency, TF over GST control) with HSF1. Further, the binding signal in the test with SPIC was 1.38 fold enrichment (6-mer frequency, TF over GST control); with ELF4 it was 1.21 fold enrichment (6-mer frequency, TF over GST control); with ELK4 it was 1.16 fold enrichment (6-mer frequency, TF over GST control); with ETV2, 1.15 fold enrichment (6-mer frequency, TF over GST control); with ELF3, 1.19 fold enrichment (6-mer frequency, TF over GST control); with CRX it was 1.74 fold enrichment (6-mer frequency, TF over GST control). Moreover, in the test with ETV1, the binding signal is 1.1 fold enrichment (6-mer frequency, TF over GST control).
